# Measured values published in the supplement of paper PMC7156485.
# “And” between values parts separate entries of the source, which are not always exact repeats. Equal values may be shown once. ± gives the standard deviation of the averaged measurements.
# Tests used:
# Details in all cases: concentration: 10 µM; 24 h
# HCC1569 [1] = assay: cell number relative to DMSO (% of DMSO); higher = more cells (less growth inhibition / toxicity)
# In short: (§1)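 For HCC1569 and TDF cells, compounds at 10 µM were applied for 24 h at 37 °C in triplicate in 384-well plates. Cells were fixed in 3.7% formaldehyde, stained for H1.0 and with DAPI, and imaged at ×10 over six fields per well. The endpoint, H1.0 nuclear intensity or cell number, is shown as percent of the plate control using the median of replicates. Positional effects were smoothed for HCC1569 only.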
# TDF [2] = assay: as above
# In short: as §1
# TDF [3] = assay: H1.0 immunofluorescence intensity relative to DMSO (% of DMSO); higher = stronger H1.0 induction, active = 120 or more
# In short: as §1
# HCC1569 [4] = assay: H1.0 immunofluorescence intensity relative to DMSO (% of DMSO); higher = stronger H1.0 induction, active = 140 or more
# In short: as §1
# 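Wherever H1.0 immunofluorescence intensity relative to DMSO is given: TDF is a line of transformed human dermal fibroblasts of mesenchymal origin.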
# 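Wherever cell number relative to DMSO is given: TDF denotes transformed human dermal fibroblasts of mesenchymal origin.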
SMILES,cell number (HCC1569 [1]),cell number (TDF [2]),H1.0 immunofluorescence intensity (TDF [3]),H1.0 immunofluorescence intensity (HCC1569 [4])
NC(=S)NN=Cc1ncccc1N [3-amino-2-pyridinecarbaldehyde thiosemicarbazone],77.2,41.7,113 (inactive),99.1 (inactive)
O=C(Nc1cccc(Nc2cc(Nc3cccc(C(F)(F)F)c3)ncn2)c1)C1CC1 [EGFR Inhibitor],54.7,8.22,178 (active),186 (active)
O=C(O)C(=Cc1c(C(=O)O)[nH]c2cc(Cl)cc(Cl)c12)c1ccccc1,105,109,95.3 (inactive),85 (inactive)
C1CCN2CC3CC(CN4CCCCC34)C2C1.O.O.O.O.O.O=S(=O)(O)O (stereo not drawn),103,94.3,107 (inactive),98.4 (inactive)
CCCOc1ccccc1-c1nc2[nH][nH]nc-2c(=O)n1 [Zaprinast],100.3 ± 0.47,113 ± 8.6,99.1 (inactive),104 (inactive)
O=C1c2cccc(O)c2C(=O)c2c(O)cc(CO)cc21 [Aloe-emodine],95.7,89.9,97.3 (inactive),99.5 (inactive)
COc1ccc2c(c1OC)C(=O)OC2C1c2c(cc3c(c2OC)OCO3)CCN1C (racemic),98.6,96.2,105 (inactive),94.1 (inactive)
c1ccc2c(CC3=NCCN3)cccc2c1 [Naphazoline],99.4,102,98 (inactive),113 (inactive)
O=c1c2ccccc2nc2n1CCc1c-2[nH]c2ccccc12 [Rutaecarpine],102 ± 6.6,103.4 ± 0.87,94.9 (inactive),102 (inactive)
N#CC(=Cc1ccc(O)c(O)c1)C(=O)Nc1ccccc1 [Tyrphostin AG 494],87.1,94.9,88 (inactive),108 (inactive)
Cc1ncc([N+](=O)[O-])n1CC(C)O (stereo not drawn) [Secnidazole],102,96.6,93.5 (inactive),107 (inactive)
CCc1cc(CCC2(C3CCCC3)CC(O)=C(Cc3nc4nc(C)cc(C)n4n3)C(=O)O2)cc(CC)n1 (stereo not drawn),97.3,106,87.6 (inactive),104 (inactive)
COc1ccc(CNC(=O)c2sc3nc(C)cc(C)c3c2N)cc1,100,102,97.5 (inactive),101 (inactive)
CC(=O)SC1CC2=CC(=O)CCC2(C)C2CCC3(C)C(CCC34CCC(=O)O4)C12 (stereo not drawn) [Spironolactone],99.1 ± 3.8,105 ± 7.3,92.2 (inactive),104 (inactive)
COCCCCC(=NOCCN)c1ccc(C(F)(F)F)cc1.O=C(O)C=CC(=O)O [Fluvoxamine maleate],98.6,97.1,95.3 (inactive),92.4 (inactive)
O=C1CCC(N2C(=O)c3ccccc3C2=O)C(=O)N1 (racemic),103,108,99.5 (inactive),99.3 (inactive)
COc1cc2nccc(Oc3ccc(NC(=O)Nc4ccc(F)cc4F)c(F)c3)c2cc1OC,74.9,59.9,103 (inactive),108 (inactive)
O=C(CCCCCCC(=O)Nc1ccccc1)NO,101,95.7,121 (active),100 (inactive)
CC(C)(C)OC(=O)CN(Cc1ccc(Cl)cc1)Cc1ccc([N+](=O)[O-])s1,100,105,102 (inactive),99 (inactive)
CCCCCC(O)C=CC1C(O)CC(O)C1CC(=O)CCCCC(=O)O (stereo not drawn) [6-Keto-prostaglandin F1a],101,91.3,102 (inactive),108 (inactive)
N#CC(=Cc1ccc(O)c(O)c1)C(=O)NCCCNC(=O)C(C#N)=Cc1ccc(O)c(O)c1 [Tyrphostin AG 537],101,101,94 (inactive),99.6 (inactive)
CCCCCCCCCCCCCCCCOCC(COCC(F)(F)F)OP(=O)([O-])OC.[Li+] (stereo not drawn),102,93.8,99.5 (inactive),92.3 (inactive)
CNCCC(Oc1ccc(C(F)(F)F)cc1)c1ccccc1.Cl (stereo not drawn) [R-(-)-Fluoxetine hydrochloride],92,105,110 (inactive),117 (inactive)
CCC(=C(CC)c1ccc(O)cc1)c1ccc(O)cc1 [Diethylstilbestrol],99.3,92.6,99 (inactive),111 (inactive)
Cn1c(-c2ccc3c(c2)OCO3)cc(=O)c2ccccc21 [Graveoline],103,99.8,101 (inactive),96.9 (inactive)
C#Cc1cccc(Nc2ncnc3cc(OCCOC)c(OCCOC)cc23)c1 [Erlotinib],94.8 ± 8,94.5 ± 3.9,91.3 (inactive),108 (inactive)

SMILES,cell number (HCC1569 [1]),cell number (TDF [2]),H1.0 immunofluorescence intensity (TDF [3]),H1.0 immunofluorescence intensity (HCC1569 [4])
"CC(C)(C)n1nc(Cc2cccc3ccccc23)c2c(N)ncnc21 [PP1 Analog II, 1NM-PP1]",82.1,103,93.1 (inactive),152 (active)
CCCCC=CCCCCCCCC(=O)O [9(E)-Tetradecenoic acid],98.8,106,98.8 (inactive),98 (inactive)
C=CCc1ccc(O)c(-c2ccc(O)c(CC=C)c2)c1 [Honokiol],100,107,81 (inactive),101 (inactive)
CC(C)NCC(O)c1ccc(O)c(O)c1.O=C(O)C(O)C(O)C(=O)O (stereo not drawn) [R(-)-Isoproterenol (+)-bitartrate],99.2,79.3,99 (inactive),120 (inactive)
COc1ccc2c3c1OC1CC(O)C=CC31CCN(C)C2 (stereo not drawn) [Galanthamine],101,110,94 (inactive),94.8 (inactive)
CCn1cc(C(=O)O)c(=O)c2cc(F)c(N3CCNCC3)cc21 [Norfloxacin],100,108,105 (inactive),101 (inactive)
"COC1=CC(=O)CC(C)C12Oc1c(Cl)c(OC)cc(OC)c1C2=O (single isomer, unassigned; (+)) [(+)-Griseofulvin]",100,108,99.2 (inactive),95.6 (inactive)
CCCCCC(O)c1cccc(OCc2ccc3ccccc3n2)c1 (stereo not drawn),103 and 102,107 and 102,104 (inactive) and 91.2 (inactive),110 (inactive) and 101 (inactive)
Nc1ccn(C2OC(CO)C(O)C2O)c(=O)n1 (stereo not drawn) [Cytarabine],79.6,51.3,105 (inactive),102 (inactive)
CCCCCC(O)C=CC1OC(O)CC(O)C1CC=CCCCC(=O)O (stereo not drawn) [Thromboxane B2],96.2,95.2,102 (inactive),97.9 (inactive)
Clc1ccc(CCC(Cn2ccnc2)Sc2c(Cl)cccc2Cl)cc1.O=[N+]([O-])O (stereo not drawn) [Butoconazole nitrate],98.1,99.7,93 (inactive),115 (inactive)
CCOC(=O)CNC(=O)[C@@H]1CCCN1C(=O)Cc1ccccc1,102,109,97.4 (inactive),87.1 (inactive)
O=C(C=Cc1ccc(O)cc1)CC(=O)C=Cc1ccc(O)cc1 [bis-demethoxycurcumin],82.7,98.6,92.7 (inactive),104 (inactive)
Cl.NCC(O)C1CCCCCCC1 (stereo not drawn) [2-Cyclooctyl-2-hydroxyethylamine hydrochloride],101,103,97.1 (inactive),92.8 (inactive)
O=C(NC(Cc1ccccc1)C(=O)CCl)OCc1ccccc1 [Z-L-Phe chloromethyl ketone],54.9,52.5,120 (inactive),116 (inactive)
Clc1cccc(CNC2=Nc3ccccc3NC23CCNCC3)c1,99,89.6,106 (inactive),124 (inactive)
CC(=O)O.O=C(NCC1CCCCN1)c1cc(OCC(F)(F)F)ccc1OCC(F)(F)F (stereo not drawn) [Flecainide acetate],102 ± 3.6,101 ± 1.2,91.5 (inactive),107 (inactive)
CCCCCCCCCCCCCCCC(=O)NCC(COP(=O)([O-])OCC[N+](C)(C)C)OCC (racemic) [rac-2-Ethoxy-3-hexadecanamido-1-propylphosphocholine],96.1,96.3,97.5 (inactive),104 (inactive)
OC(CS)C(O)CS (stereo not drawn),103,104,93.7 (inactive),102 (inactive)
N[C@H](C(=O)O)c1cccc(O)c1 [(S)-3-Hydroxyphenylglycine],95.2,99.7,102 (inactive),100 (inactive)
OCC1OC(n2cnc3c(NC4CCCC4)nc(Cl)nc32)C(O)C1O (stereo not drawn) [2-Chloro-N6-cyclopentyladenosine],109,104,89.3 (inactive),80.9 (inactive)
COc1ccc2c(c1OC)N=C(NC(=O)c1cccnc1)N1CCN=C21,99.8,93.2,94.1 (inactive),101 (inactive)
CC#CC1(O)CCC2C3CCC4=CC(=O)CCC4=C3C(c3ccc(N(C)C)cc3)CC21C (stereo not drawn) [Mifepristone],101 ± 8.2,111 ± 13,96.8 (inactive),102 (inactive)
N#CC(=Cc1ccc(O)cc1)C(N)=C(C#N)C#N,99,96.7,95.4 (inactive),110 (inactive)
CN=C(NC#N)NCCSCc1csc(N=C(N)N)n1 [Tiotidine],102,88.1,105 (inactive),99.1 (inactive)
CC(NCCc1ccc(O)cc1)C(O)c1ccc(O)cc1.Cl (stereo not drawn) [Ritodrine hydrochloride],107,113,101 (inactive),91.5 (inactive)
